In the library only some 10% were active in any assay of this set; here they are far more common.
HPGD block: inhibitors of human 15-hydroxyprostaglandin dehydrogenase (HPGD); purified HPGD, NADH fluorescence kinetic, PGE2 substrate; Potency, µM, for the others: at the top dose activity change, negative = inhibition, usual class: inhibitors; 150,000 compounds, 4.3% hits; AID 894; note: potency is the fitted concentration of half-maximal effect
Target sequence (P15428 whole entry, looked up): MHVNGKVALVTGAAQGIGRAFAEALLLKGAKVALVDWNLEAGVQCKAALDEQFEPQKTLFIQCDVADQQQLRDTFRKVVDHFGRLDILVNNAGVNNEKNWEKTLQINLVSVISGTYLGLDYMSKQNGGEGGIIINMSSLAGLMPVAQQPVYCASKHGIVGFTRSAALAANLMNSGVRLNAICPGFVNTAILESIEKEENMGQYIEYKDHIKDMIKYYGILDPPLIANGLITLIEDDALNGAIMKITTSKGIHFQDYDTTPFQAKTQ
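20 nM HPGD preincubated 15 min at room temperature with compound in 50 mM Tris-HCl pH 8, 0.01% Tween 20. Started with 1 mM NAD+ and 30 uM prostaglandin E2; NADH fluorescence (360/450 nm) read 5 times over 30-s intervals, last minus first.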
ALDH1A1 block: blocks purified human ALDH1A1 activity; Purified ALDH1A1, NADH fluorescence, propionaldehyde substrate; 220,000 compounds, 7.3% hits; Potency, µM (doses to about 75.3 µM), for inactives: at the highest dose activity, negative = inhibition, hits mostly inhibitors;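 note: potency is the fitted concentration of half-maximal effect; plate controls were no enzyme wells and a reference inhibitor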
Lamin A splicing: LMNA splicing modulation; HeLa LMNA splicing GFP/RFP minigene ratio, 48 h; Potency, µM (doses to about 46.1 µM), for inactives: at the top dose ratio change, negative = inhibition, actives largely listed as inhibitors; 200,000 compounds, 0.01% hits; AID 1487; active = well fitted inhibition curve with a large enough effect in the signal ratio, with a control signal flat, not every such curve was filed as active; inconclusive = small, poorly fitted or top-dose-only effect, or effect the other way, or a change in a side signal; the % refers to the signal ratio; note: potency is the fitted concentration of half-maximal effect
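S3 HeLa stable clones carrying a lamin A-EGFP splicing minigene plus DsRed2 were seeded at 600 cells/well in Opti-MEM with 2% FBS, pin-dosed and incubated 48 h at 37°C. Acumen cytometry (488 nm) gave the GFP/RFP total-intensity ratio.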
PNC assembly inh: perinucleolar compartment assembly inhibition | AID 2417 | PC3M PTB-GFP, PNC prevalence imaging, 16 h; active compounds read low | 140,000 compounds, 3.1% hits | activity change (PNC), negative = inhibition, % at 10 µM;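 active = readout at or below -70, meaning at least 70% loss of cells showing the perinucleolar compartment, a nuclear body marking cancer cells; inconclusive = readout between -30 and a set limit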;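 note: plate controls were DMSO wells for no effect and camptothecin positive control wells for full effect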
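PC3M cells stably expressing PTB-GFP, 750–1000 cells/well, treated 16 h at 37 °C with compound (23 nl of library stock), in duplicate. After paraformaldehyde fixation and Hoechst stain, imaged at 20x; PNC prevalence scored by image analysis.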
ALOX12 inhib: blocks human 12-lipoxygenase activity; 150,000 compounds, 0.12% hits; purified 12-hLO, xylenol orange hydroperoxide absorbance; Potency, µM (highest dose often 57.1 µM), without a hit: top-dose activity change, negative = inhibition, hits mostly inhibitors; active = well fitted inhibition curve with a large enough effect; inconclusive = small, poorly fitted or top-dose-only effect; note: potency is the fitted concentration of half-maximal effect; nearly all actives have a fitted effect of over 55% in size
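150 nM 12hLO, 25 mM Hepes pH 7.0 + 0.01% Triton X-100; cpd preinc 15 min RT; 40 uM arachidonic acid, 30 min RT; Fe-XO 30 min; A573/A405 ratio as read-out.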
Numbers without * were called inactive; [ ] = another dose, or the depositor's remark. Unless noted, calls come from the whole dose curve; as a rule, active = well fitted inhibition curve with a large enough effect (not every such curve was filed as active); inconclusive = small, poorly fitted or top-dose-only effect, or another doubt; inactive = no such curve, though single readings can be large or run the other way. Unless noted, % is set by controls: 0 for no effect and ±100 for the full control effect.

Screening COC(=O)c1c(NC(=O)CN2CCN(c3ccccc3Cl)CC2)sc(C)c1C returned HPGD block -23%, ALDH1A1 block 3.5µM*, Lamin A splicing inconclusive, PNC assembly inh 15 and ALOX12 inhib -4%.
`CCCN1C(=O)/C(=C/c2ccc(N3CCCC3)c(C)c2)NC1=S` gave HPGD block -30%, ALDH1A1 block 0.22µM*, Lamin A splicing inconclusive, PNC assembly inh inconclusive and ALOX12 inhib -19%.
For O=C(Cn1ncc(N2CCOCC2)c(Cl)c1=O)c1ccc(Cl)cc1 the results were ALDH1A1 block -7% and Lamin A splicing 7%[46 µM].
CCCn1c(N)c(C(c2ccc(OC)cc2)N2CCN(c3ccccc3)CC2)c(=O)[nH]c1=O (stereo unspecified) was read as HPGD block -19%, ALDH1A1 block 2.5µM*, Lamin A splicing -3%, PNC assembly inh 22 and ALOX12 inhib -14%.
Screening Cc1onc(-c2ccccc2)c1C(=O)N1CCCSC1=Nc1ccccc1 returned HPGD block -20%, ALDH1A1 block 11µM*, Lamin A splicing inconclusive, PNC assembly inh 26 and ALOX12 inhib 2%.
CN1CCN(C(=O)/C(=C\c2ccccc2)c2ccccc2)CC1 was read as HPGD block 18µM*, ALDH1A1 block 10%, Lamin A splicing -1%, PNC assembly inh 8 and ALOX12 inhib 4%.
`O=C(COc1ccc(F)cc1)Nc1ccc2nc(SCC(=O)N3CCOCC3)sc2c1` gave Lamin A splicing 0%[46 µM].
CCOC(=O)c1c(S(=O)(=O)N2CCCC(C(=O)Nc3cc(C)ccc3OC)C2)c(C)n(C)c1C (stereo unspecified) was read as Lamin A splicing 7%[46 µM].
For CC(=O)c1cc2c(cc1N/C(=N/S(=O)(=O)c1ccc(F)cc1)c1ccccc1)OCO2 the results were Lamin A splicing -18%[46 µM].
`CC1CCN(C(=O)Cn2c(-c3cccs3)cc3cc(Cl)ccc32)CC1` gave Lamin A splicing 4%[46 µM].
Screening O=C(NCc1ccc(F)cc1)c1ccc2oc(=O)n(Cc3ccccc3)c2c1 returned Lamin A splicing 8%[46 µM].
`CCOc1ccc(C(=O)c2oc3ccccc3c2NC(=O)c2cc(-c3ccc(C)cc3)on2)cc1` gave Lamin A splicing 25%[46 µM].
For CCCCCC(=O)NC(=S)Nc1cccc(C(C)=O)c1 the results were HPGD block 14µM*, ALDH1A1 block inconclusive, Lamin A splicing 0%, PNC assembly inh 2 and ALOX12 inhib -26%.
`Cc1nc(SCC(=O)c2ccccc2)c(C#N)c(-c2ccco2)c1C(=O)NCc1ccco1` gave HPGD block -21%, ALDH1A1 block 10µM*, Lamin A splicing 2%, PNC assembly inh 31 and ALOX12 inhib -6%.
For COc1ccc(Nc2oc(COc3ccc(OC)cc3)nc2C#N)cc1 the results were HPGD block inconclusive, ALDH1A1 block -2%, Lamin A splicing inconclusive, PNC assembly inh inconclusive and ALOX12 inhib -19%.
COC(=O)[C@@H](NC(=O)O[C@@H]1C(=O)c2cc(OC)ccc2O[C@H]1c1cccc(OC)c1)C(C)C was read as HPGD block -9% and ALDH1A1 block -13%.
Screening CCCCn1c(SCC(=O)NCc2ccco2)nnc1-c1ccco1 returned HPGD block -24%, ALDH1A1 block 20µM*, Lamin A splicing 3%, PNC assembly inh 30 and ALOX12 inhib -3%.
COc1ccc(Nc2nc(N)nc(CSc3nnc(N)s3)n2)cc1 was read as HPGD block -11%, ALDH1A1 block 10%, Lamin A splicing 3%, PNC assembly inh -96* and ALOX12 inhib 0%.
CS(=O)(=O)Nc1ccc(C2=NN(C(=O)c3ccco3)C(c3ccccc3)C2)cc1 (stereo unspecified) was read as HPGD block -12%, ALDH1A1 block 16µM*, Lamin A splicing 11%, PNC assembly inh inconclusive and ALOX12 inhib 0%.

Bioassay records (PubChem)
